Some test systems named below: NCI-H23 lung; NCI-H226 lung; NCI-H322M lung; HOP-62 NSCLC; NCI-H460 lung; HOP-92 NSCLC; NCI-H522 lung; A549/ATCC NSCLC; 786-0 renal; COLO 205 colon; DU-145 prostate; K-562 leukemia; MALME-3M melanoma; MDA-MB-231 breast; RXF 393 renal; SF-268 CNS; SF-295 CNS; SF-539 CNS; UACC-257 melanoma; M14 melanoma.
Experiment in all cases: NCI-60 one-dose screen, 48 h (100 = growth as untreated, 0 = no growth, -100 = all killed)
Common to all, as to conditions: 10 µM unless noted

The panel holds about 83,000 compounds, 20% with a hit somewhere; the sample as a whole holds those more often.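 Assay: single dose, 48 h. Readout: percent growth (0 = no net growth; negative = cell death). Active: <10.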 A number with no mark means an inactive call. Active and inactive are the calls of the source.

Take `CCN(CC)CCCNc1nccc2ccc(Cl)cc12`: the growth with NCI-H23 lung is 107%; with NCI-H226 lung, 97.9%; in the assay on NCI-H322M lung, 104%; in the assay with HOP-62 NSCLC, 96.5%; with NCI-H460 lung, 103%; in the assay on HOP-92 NSCLC, 68.1%. Besides, the growth in the assay on NCI-H522 lung is 102%; with A549/ATCC NSCLC it was 94.9%; in the assay on 786-0 renal, 104%; with COLO 205 colon, 108%; in the assay with DU-145 prostate, 113%; in the assay with K-562 leukemia it was 107%. In addition, the growth is 111% in the assay on MALME-3M melanoma; 87% in the assay with MDA-MB-231 breast; 97.6% in the assay with RXF 393 renal; 111% with SF-268 CNS; 100% with SF-295 CNS; 104% in the assay on SF-539 CNS. In addition, the growth with UACC-257 melanoma was 91%; in the assay on M14 melanoma, 95%.
With `C/C(=N/NC(=S)Nc1ccccc1)c1nc2ccc(Cl)cc2[nH]1`, the growth in the assay with NCI-H23 lung was -45.3% (active); with NCI-H226 lung, -42.4% (active); in the assay on NCI-H322M lung it was -40.4% (active); in the assay on HOP-62 NSCLC, -97.1% (active); with NCI-H460 lung it was -66.6% (active); in the assay on HOP-92 NSCLC, -68.8% (active). In addition, the growth with NCI-H522 lung is -93.4% (active); in the assay with A549/ATCC NSCLC, -10.9% (active); with 786-0 renal, -47.6% (active); in the assay on COLO 205 colon, -89.3% (active); with DU-145 prostate, -99.1% (active); with K-562 leukemia it was -9.4% (active). Besides, the growth with MALME-3M melanoma is -74% (active); in the assay on MDA-MB-231 breast, -21.4% (active); in the assay on RXF 393 renal, -91.5% (active); in the assay with SF-268 CNS it was -89.6% (active); with SF-295 CNS, -58.6% (active); with SF-539 CNS, -72.1% (active). Moreover, the growth in the assay on UACC-257 melanoma is -94.9% (active).
As to `O=C(Oc1ccccc1[N+](=O)[O-])C1CCCN1C(=O)OCc1ccccc1` (stereo unspecified), the growth with NCI-H23 lung is 95.1%; with NCI-H226 lung, 99.8%; in the assay on NCI-H322M lung, 121%; in the assay with HOP-62 NSCLC, 111%; with NCI-H460 lung, 116%; in the assay with HOP-92 NSCLC, 86.3%. Moreover, the growth in the assay on NCI-H522 lung was 101%; in the assay with A549/ATCC NSCLC, 98.5%; with 786-0 renal it was 98.6%; in the assay on COLO 205 colon, 115%; in the assay with DU-145 prostate it was 111%; in the assay on K-562 leukemia it was 94.6%. Moreover, the growth was 112% with MALME-3M melanoma; 103% with MDA-MB-231 breast; 96% in the assay with RXF 393 renal; 108% with SF-268 CNS; 117% in the assay on SF-295 CNS; 97.2% in the assay with SF-539 CNS. Also, the figures for the growth with UACC-257 melanoma and in the assay on M14 melanoma were 94.2% and 93%, respectively.
Consider `COc1ccc(C2NN=C3c4ccccc4CCC32)cc1` (stereo unspecified), for which the growth in the assay on NCI-H23 lung was 67.7%; in the assay on NCI-H226 lung it was 73.5%; in the assay on NCI-H322M lung, 104%; in the assay on HOP-62 NSCLC it was 67.3%; in the assay on NCI-H460 lung it was 56.3%; with HOP-92 NSCLC, 67.5%. The growth is 47.2% in the assay on NCI-H522 lung; 68.1% in the assay with A549/ATCC NSCLC; 91.3% in the assay with 786-0 renal; 78.4% in the assay with COLO 205 colon; 98.8% in the assay on DU-145 prostate; 10.2% with K-562 leukemia. Besides, the growth was 25.4% in the assay on MALME-3M melanoma; 58.5% in the assay with MDA-MB-231 breast; 47% in the assay with RXF 393 renal; 69.3% in the assay on SF-268 CNS; 40.2% with SF-295 CNS; 58% in the assay on SF-539 CNS. Besides, the growth in the assay with UACC-257 melanoma is 60.1%.
As for `CCCCCCCCCCCCNC(=O)[C@H]1CSC(c2ccsc2)N1` (stereo partly specified), the growth in the assay with NCI-H23 lung was -52.9% (active); in the assay with NCI-H226 lung, -74.1% (active); in the assay with NCI-H322M lung, 3.58% (active); with HOP-62 NSCLC, -94.7% (active); with NCI-H460 lung, -80.1% (active); in the assay on HOP-92 NSCLC, -10% (active). Moreover, the growth was 32.7% in the assay with NCI-H522 lung; 63.7% in the assay with A549/ATCC NSCLC; -94.8% (active) in the assay on 786-0 renal; 84% in the assay with COLO 205 colon; -85.8% (active) in the assay on DU-145 prostate; -57% (active) with K-562 leukemia. Also, the growth is -69.9% (active) in the assay on MALME-3M melanoma; -80.5% (active) in the assay on MDA-MB-231 breast; -93.2% (active) with RXF 393 renal; -77.1% (active) in the assay on SF-268 CNS; -29.9% (active) in the assay with SF-295 CNS; -89.2% (active) in the assay on SF-539 CNS. Besides, the growth in the assay with UACC-257 melanoma was -87.2% (active); with M14 melanoma, -77.5% (active).
For `C=C1CCC2C(C)(CO)C(O)CCC2(C)C1CC(NCc1ccccc1)C1=CCOC1=O` (stereo unspecified), the growth in the assay on NCI-H23 lung is 98.9%; in the assay with NCI-H226 lung it was 100%; in the assay with NCI-H322M lung, 103%; in the assay on HOP-62 NSCLC it was 107%; in the assay on NCI-H460 lung, 102%; with HOP-92 NSCLC, 99.8%. Further, the growth in the assay with NCI-H522 lung is 89.9%; with A549/ATCC NSCLC, 99.9%; with 786-0 renal, 96.3%; in the assay on COLO 205 colon, 103%; with DU-145 prostate it was 104%; in the assay on K-562 leukemia, 101%. Besides, the growth with MALME-3M melanoma was 100%; in the assay with MDA-MB-231 breast, 99.6%; in the assay with RXF 393 renal, 103%; with SF-268 CNS, 86.5%; with SF-295 CNS it was 111%; with SF-539 CNS, 101%. In addition, the growth is 102% in the assay on UACC-257 melanoma and 97.3% in the assay with M14 melanoma.
Consider `COC1=C(OC)C(=O)C(CCCCCCCCCC[P+](c2ccccc2)(c2ccccc2)c2ccccc2)=C(C)C1=O`, for which the growth was -8.24% (active) in the assay on NCI-H23 lung; -19.5% (active) with NCI-H226 lung; -17.9% (active) in the assay with NCI-H322M lung; -19.5% (active) in the assay on HOP-62 NSCLC; -52.1% (active) with NCI-H460 lung; -47.3% (active) in the assay with HOP-92 NSCLC. In addition, the growth in the assay on NCI-H522 lung was 2.62% (active); with A549/ATCC NSCLC, -4.09% (active); with 786-0 renal it was -57.8% (active); in the assay with COLO 205 colon, -93.3% (active); in the assay with DU-145 prostate, 6.01% (active); in the assay with K-562 leukemia it was -48.9% (active). Moreover, the growth is -86.3% (active) with MALME-3M melanoma; -39.6% (active) in the assay with MDA-MB-231 breast; -56.7% (active) in the assay on RXF 393 renal; -61.6% (active) with SF-268 CNS; -52.6% (active) in the assay on SF-295 CNS; -25.1% (active) in the assay with SF-539 CNS. Moreover, in the assay on UACC-257 melanoma, the growth was -61.2% (active).
Consider `CCCN=C1NC(=O)/C(=C/c2nc(-c3ccc(OC)cc3)n3ccccc23)S1`, for which the growth in the assay on NCI-H23 lung was 77.9%; in the assay on NCI-H226 lung, 84.6%; in the assay on NCI-H322M lung, 82.5%; with HOP-62 NSCLC, 98.8%; in the assay with NCI-H460 lung it was 37.4%; in the assay on HOP-92 NSCLC, 106%. The growth with NCI-H522 lung was 88.1%; in the assay with A549/ATCC NSCLC, 73.3%; in the assay on 786-0 renal, 58.5%; in the assay on COLO 205 colon, 109%; in the assay on DU-145 prostate, 38.9%; in the assay on K-562 leukemia it was 91.6%. Also, the growth with MALME-3M melanoma is 95.3%; in the assay with MDA-MB-231 breast, 55.9%; with RXF 393 renal it was 54.6%; with SF-268 CNS, 76.2%; in the assay on SF-295 CNS, 124%; in the assay with SF-539 CNS it was 95.4%. The growth in the assay with UACC-257 melanoma is 110%.

Source of the values: PubChem BioAssay (NCI).
